From PubChem BioAssay (NCI) come the findings set out here.

Compounds without any hit were thinned out: in the full panel of roughly 79,000, 15% have a hit. A number with no mark means an inactive call. The source made the active and inactive calls. Cut-off read from the data, not from the text of the source: active = growth inhibition above about 70%; inactive = the rest.

The test is described as follows: NCI Yeast Anticancer Drug Screen. Data for the sgs1 strain (AID 173).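 Note: 0% = growth of vehicle-only control cultures.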 The conditions noted are these: S. cerevisiae sgs1 mutant, stronger effect = higher value. As for the experimental part:
Growth inhibition of yeast strains with defined genetic alterations is measured as a screen for potential anti-cancer activity. Selected strains with alterations in DNA damage repair or cell cycle control were exposed to compounds and growth inhibition was measured relative to vehicle treated controls. The strain used in this assay is sgs1

As to `COc1ccc2c(c1)[nH]c1c(/C=C/c3ccccc3)nccc12`, the growth inhibition (at 1.2 µM) is 2%; the growth inhibition (at 3.7 µM) is -7%; the growth inhibition (at 11.0 µM) was -3%; the growth inhibition (at 33.0 µM) was 78% (active); the growth inhibition (at 100.0 µM) is 97% (active).

For `NCc1c(O)ccc2ccccc12`, the growth inhibition by setting is: (at 1.2 µM) -10%; (at 3.7 µM) -5%; (at 11.0 µM) 37%; (at 33.0 µM) 99% (active); (at 100.0 µM) 99% (active).

Take `Cc1ccc(S(=O)(=O)N/N=C/C2(c3ccccc3)c3ccccc3-c3ccccc32)cc1`: the growth inhibition is, setting by setting: (at 1.2 µM) 16%; (at 3.7 µM) 15%; (at 11.0 µM) 45%; (at 33.0 µM) 82% (active); (at 100.0 µM) 80% (active).

Turning to `CCOP1(=O)C=C(Sc2ccc([N+](=O)[O-])cc2[N+](=O)[O-])C(C)(C)O1` (stereo not given), the growth inhibition (at 1.2 µM) is 3%; the growth inhibition (at 3.7 µM) is 6%; the growth inhibition (at 11.0 µM) is 13%; the growth inhibition (at 33.0 µM) is 37%; the growth inhibition (at 100.0 µM) was 84% (active).

Consider `CCCCCCCCN1C(=O)c2ccccc2C1=O`, for which the growth inhibition by setting is: (at 1.2 µM) -3%; (at 3.7 µM) -1%; (at 11.0 µM) 0%; (at 33.0 µM) 4%; (at 100.0 µM) 13%.

With `CC[C@@]1(OC(=O)CCC(=O)O)C(=O)OCc2c1cc1n(c2=O)Cc2cc3ccccc3nc2-1`, the growth inhibition (at 1.2 µM) was 18%; the growth inhibition (at 3.7 µM) was 21%; the growth inhibition (at 11.0 µM) is 31%; the growth inhibition (at 33.0 µM) is 80% (active); the growth inhibition (at 100.0 µM) is 88% (active).

In the case of `Cc1c2cc[n+](CCN3CCCCC3)cc2c(C)c2c1[nH]c1ccc(O)cc12`, the growth inhibition is, setting by setting: (at 1.2 µM) -1%; (at 3.7 µM) -2%; (at 11.0 µM) 1%; (at 33.0 µM) 12%; (at 100.0 µM) 94% (active).

`O/N=C/C1c2ccccc2-c2ccccc21`: the growth inhibition by setting is: (at 1.2 µM) 0%; (at 3.7 µM) -2%; (at 11.0 µM) 0%; (at 33.0 µM) 44%; (at 100.0 µM) 88% (active).
